Hits are enriched below; roughly 22% of the tested compounds scored in any of these assays.
CYP2C19 act: cytochrome P450 2C19 (human) activation. P33261. AID 1025. 96,000 tested, under 10 active. activation factor at 5 µM. recombinant CYP2C19, luciferin-H EGE luminescence; active compounds read high; 0 = fully inhibited enzyme, 1 = untreated enzyme;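 active means activation factor of at least 2 at 5 µM in the primary screen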;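 further: 0 = wells with 2.5 mM tranylcypromine and 1 = vehicle-only wells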
Target sequence (P33261 whole entry, looked up): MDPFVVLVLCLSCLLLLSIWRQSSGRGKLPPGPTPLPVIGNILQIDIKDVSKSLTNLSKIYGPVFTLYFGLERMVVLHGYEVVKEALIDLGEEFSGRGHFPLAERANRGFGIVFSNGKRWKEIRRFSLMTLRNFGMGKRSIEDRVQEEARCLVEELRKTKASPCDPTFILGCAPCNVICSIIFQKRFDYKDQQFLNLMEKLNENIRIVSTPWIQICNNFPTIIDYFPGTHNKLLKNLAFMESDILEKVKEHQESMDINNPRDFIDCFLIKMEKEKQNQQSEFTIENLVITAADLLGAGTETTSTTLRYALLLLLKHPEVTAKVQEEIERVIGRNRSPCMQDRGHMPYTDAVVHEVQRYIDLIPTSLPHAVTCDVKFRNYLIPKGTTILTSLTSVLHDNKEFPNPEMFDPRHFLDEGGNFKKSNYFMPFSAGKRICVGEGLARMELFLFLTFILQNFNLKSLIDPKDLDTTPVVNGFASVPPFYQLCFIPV
CYP2C9 inh: blocks human cytochrome P450 2C9; P11712; CYP2C9 Supersomes, luciferin-H conversion, luminescence; inhibition, % at 5 µM; hit rate 20% among 96,000;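 active means blocking of liver enzyme CYP2C9 beyond about 50% at 5 µM, limit read from the data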
Measles CPE: protection of cells from measles virus. Measles virus-infected cells, CPE protection, absorbance. protection (pct of control), % at 4 µM. hit rate 1.5% among 140,000; in the data active means protection mostly above about 24%, no sharp cut-off; inactive means mostly below about 26%
CYP2C19 inh: human CYP2C19 inhibition; P33261; hit rate 21% among 96,000; CYP2C19 Supersomes, luciferin-H EGE luminescence, 30 min; inhibition, % at 5 µM;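 active means CYP2C19 inhibition above a set limit at 5 µM in the primary screen, cut at about 50% in these data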;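 further: plate controls were negative control wells for no effect and 2.5 mM tranylcypromine positive control for full effect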
CYP2C9 act: CYP2C9 (human) activation; hit rate 1.4% among 96,000; activation factor at 5 µM; P11712; recombinant CYP2C9, luciferin-H conversion, luminescence; active compounds read high; factor 1 = untreated enzyme, 0 = blocked;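 active means activation factor of 2 or more for CYP2C9 at a 5 µM dose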;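 further: 0 = sulfaphenazole-blocked wells and 1 = vehicle-only wells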
* = called active by the depositor; . = no result shown.

SMILES | CYP2C19 act | CYP2C9 inh | Measles CPE | CYP2C19 inh | CYP2C9 act
CCOC(=O)c1c(C)c(-c2ccccc2)n(CC(=O)NCCC(C)C)c1C | 0.8 | 46 | 3 | 18 | 0.5
O=C(O)C1C2C=CC(C2)C1C(=O)NC1CCS(=O)(=O)C1 (centres undefined) | 0.9 | 3 | 27 | 8 | 1
COCCn1nnnc1C(c1ccc(OC)c(OC)c1)N1CCc2ccccc21 (centres undefined) | 0.3 | 69* | 15 | 74* | 0.3
O=C(CN1CCN(c2ccc([N+](=O)[O-])cc2)CC1)Nc1ccccn1 | . | . | 3 | . | .
CC1=C(C(=O)OC(C)C)C(C2CC=CCC2)NC(=O)N1 (centres undefined) | 0.4 | 8 | 5 | 65* | 0.9
O=C(CC1Sc2ncnn2C1=O)Nc1ccc(Br)cc1 (centres undefined) | 0.2 | 20 | 12 | 76* | 0.8
Cc1ccc2[nH]cc(C(=O)CN3CCN(c4ccccc4F)CC3)c2c1 | 0.8 | 18 | 4 | 21 | 0.8
CCSc1ccc2nnc(-c3ccc(F)cc3)n2n1 | 0.8 | 4 | 15 | 22 | 1
COc1cc(NS(=O)(=O)c2ccc(NC(=O)C34CC5CC(CC(C5)C3)C4)cc2)ncn1 | 1 | -19 | 3 | -1 | 1.2
CNc1ccc(/C=C/C(=O)c2cccc3ccccc23)cc1[N+](=O)[O-] | . | . | 5 | . | .
CCCCC(CCC(=O)Nc1ccc(C(=O)OC)cc1)C(=O)O (centres undefined) | . | . | 9 | . | .
O=C(N/C(=C/c1cccnc1)C(=O)N1CCOCC1)c1ccco1 | . | . | 23 | . | .
Cc1cc(C)c(/C=N/n2c(C)cc(C)c(C#N)c2=O)c(C)c1 | . | . | 8 | . | .
COc1ccc(/C(O)=C/c2nc3ccc(C(=O)NCCc4cccc(C)c4)cc3[nH]c2=O)cc1OC | . | . | 14 | . | .
O=C(O)c1cn[nH]c1-n1cnnn1 | 1.2 | -33 | 4 | -18 | 1.3
Cc1cc(N2CCOCC2)nc2ccc(NC(=O)CCC(=O)N3CCCC(C)C3)cc12 (centres undefined) | 1 | -8 | 4 | 2 | 1.1
O=C(O)c1cccc(-c2nnn(Cc3ccccc3Cl)n2)c1 | . | . | 13 | . | .
C=CCNC(=O)C1CC(=O)N(c2ccc(OCC(=O)Nc3ccc(C)cc3)cc2)C1 (centres undefined) | 1.1 | 21 | 3 | -9 | 0.8
O=S(=O)(CCc1nc2ccccc2o1)c1ccc2ccccc2c1 | 0.8 | -169 | 0 | 17 | 2.7*
CC(C)Cc1ccc(C(C)C(=O)N2CCOCC2)cc1 (centres undefined) | 0.8 | 66* | 10 | 21 | 0.3
COc1cc(NC(=O)c2cccc3c2C(=O)N(Cc2cccnc2)C3)cc(OC)c1OC | 0.5 | 69* | 7 | 48 | 0.3
O=C(CSc1nnnn1C1CCCCC1)NCc1ccccc1 | 0.4 | 62* | 26 | 62* | 0.4
CS(=O)(=O)N(CC(=O)Nc1ccc2c(c1)OCO2)Cc1ccc(Cl)cc1 | 0.2 | 77* | 8 | 84* | 0.2
CCOc1ccc(NC(=O)c2oc3ccccc3c2NC(=O)CC)cc1 | 0.9 | -22 | 4 | 9 | 1.2
CCOc1ccc2oc(-c3ccccc3)c(C(=O)O)c2c1 | 1.1 | -12 | 17 | -10 | 1.1
SMILES | CYP2C19 act | CYP2C9 inh | Measles CPE | CYP2C19 inh | CYP2C9 act
C=CCn1c(SCC(=O)Nc2cc(C)ccc2C)nnc1-c1cnccn1 | 0.2 | 3 | 9 | 83* | 1
CCOC(=O)c1c(C)[nH]c(C(=O)CSc2nc3ccccc3o2)c1C | 0.9 | 34 | 7 | 8 | 0.7
COc1ccc(N(CC(=O)NCc2cccs2)S(=O)(=O)c2cccnc2)cc1 | 0.2 | 64* | 5 | 84* | 0.4
CS(=O)(=O)N(Cc1ccccc1)c1ccc(C(=O)N2CCc3ccccc3C2)cc1 | 0.5 | 63* | 8 | 46 | 0.4
O=S(=O)(Nc1ccc(Cc2ccncc2)cc1)c1ccc(Br)cc1 | 0 | 99* | 8 | 100* | 0
O=C(NNc1cccc(Cl)n1)Nc1cccc(Cl)c1 | 0.3 | 17 | 8 | 72* | 0.8
O=Nc1ccc(NOC(=O)c2ccc(Br)cc2)cc1 | 0.8 | 10 | 11 | 17 | 0.9
Cc1c(OCc2nn[nH]n2)ccc2c3c(c(=O)oc12)CCC(C)C3 (centres undefined) | 0.2 | 98* | 2 | 85* | 0
CC(C(=O)Oc1ccc2c(c1)OCO2)N1C(=O)c2ccccc2C1=O (centres undefined) | 0.4 | 42 | 19 | 62* | 0.6
Cc1cccc(OCC(=O)Nc2cc(C)ccc2O)c1 | 0.4 | 16 | 10 | 60* | 0.8
C/C(=C\C(=O)c1ccccc1)NNc1nc2ccccc2s1 | 0.4 | 42 | 10 | 61* | 0.6
CN(C)c1oc(-c2ccco2)nc1C#N | 1 | 0 | 8 | -1 | 1
Cc1cccc(/C(N)=N/OC(=O)COc2ccc(Cl)c(C)c2)c1 | . | . | 23* | . | .
Cc1ccc(NC(=O)c2ccc(OC(=O)c3ccco3)cc2)cc1 | 0.9 | -10 | 16 | 10 | 1.1
CC(=O)Nc1ccc(NC(=O)CCCCCN2C(=O)c3ccccc3C2=O)cc1 | 0.6 | 92* | 9 | 40 | 0.1
Cc1ccc(NC(=O)CSCCc2ccccn2)nc1 | 0.9 | 9 | 2 | 6 | 0.9
O=C(c1cc(-c2ccco2)on1)N1CCN(c2ccccc2)CC1 | 0.2 | 87* | 6 | 84* | 0.1
COc1ccc(NC(=O)CC2C(=O)N(c3ccc(OC)cc3)C(=O)N2C(C)C)cc1 (centres undefined) | 0.4 | 27 | 29 | 56* | 0.7
CCOc1ccccc1N1CCN(S(=O)(=O)c2cccs2)CC1 | 0.1 | 91* | 7 | 93* | 0.1
O=c1[nH]c(SCc2nc3ccccc3c(=O)n2-c2ccccc2)nc2ccccc12 | . | . | 5 | . | .
CC(Oc1ccccc1)C(=O)Nc1ccc(C(N)=O)cc1 (centres undefined) | 0.5 | 28 | 1 | 48 | 0.7
CN(C)/C=C(/C(=O)c1ccc(Cl)cc1)S(=O)(=O)c1ccc(Cl)cc1 | 0.4 | -4 | 2 | 62* | 1
OC(Cn1nnc2ccccc21)Cn1c(C(F)(F)F)nc2ccccc21 (centres undefined) | 0.7 | 57* | 15 | 35 | 0.4
COc1ccc(C2=CC(c3cc(OC)c(OC)c(OC)c3)NC(=S)N2)cc1 (centres undefined) | 0.3 | 94* | 21 | 74* | 0.1
O=C(Nc1cc(C(F)(F)F)ccc1N1CCCC1)c1ccc2c(c1)OCO2 | 0.3 | 77* | 40 | 69* | 0.2
COc1ccc(C(=O)C(OC(=O)c2ccc(C)c(NC(C)=O)c2)c2ccccc2)cc1 (centres undefined) | 0.6 | 62* | 10 | 41 | 0.4
CSc1nc2ccc(S(N)(=O)=O)cc2s1 | . | . | 21 | . | .
COc1cccc(C(C(=O)NC2CCCCC2)N(C(=O)Cc2cccs2)c2ccc(-n3cnnn3)c(OC)c2)c1 (centres undefined) | 0.3 | 31 | 4 | 65* | 0.7
CS(=O)(=O)N1CCN(C2Cc3ccccc3C2)CC1 | 0.4 | 8 | 22 | 57* | 0.9
O=C(CSc1nc2c(cnn2-c2ccc(Cl)cc2)c(=O)[nH]1)N1CCCc2ccccc21 | . | . | 17 | . | .

High-throughput results deposited in PubChem by several laboratories.
